In the library only some 2.6% were active in any assay of this set; here they are far more common.
TLR4-MyD88 BLA: TLR4-MyD88 interaction inhibition in cells | AID 861 | HeLa CL3-4 TLR4/MyD88 BLA complementation, FRET ratio | 200,000 tested, 0.18% active | inhibition, % at 8.4 µM | O00206+Q99836; in the data active = inhibition above about 25%;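 also: 0% = vehicle and 100% = reference inhibitor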
PRMT1 inh: blocks human protein arginine methyltransferase 1; recombinant PRMT1, activity-based probe fluorescence polarization; inhibition, % at 2.79 µM; 370,000 tested, 1.3% active; AID 652257;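 active = inhibition above about 21% made by adding two undisclosed values, limit read from the data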
TLR9-MyD88 inh: inhibitors of human TLR9-MyD88 binding; Q9NR96+Q99836; CHO BLA complementation TLR9-MyD88, CCF4 FRET ratio; inhibition, % at 4.98 µM; 340,000 tested, 0.21% active;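 active = inhibition above the mean over all tested compounds plus 3 SD, cut at about 21% in these data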;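 also: 0% = DMSO only wells and 100% = clavulanate BLA inhibitor control wells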
NOD2 RIPK2 PPI: inhibitors of human NOD2-RIPK2 interaction; O43353; CHO BLA complementation NOD2-RIPK2, CCF4 ratio; inhibition, % at 4.98 µM; 360,000 tested, 0.38% active; AID 624267; in the data active = inhibition above about 21%;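 also: 0% = vehicle only and 100% = reference blocker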
Exocytosis inh: lytic granule exocytosis inhibition; TALL-104 LAMP-1 surface exposure, flow cytometry; cells stimulated with thapsigargin and PMA; inhibition, % at 10 µM; 360,000 tested, 0.66% active; AID 651702;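 active = inhibition above about 55%, limit read from the data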
ABHD5-PLIN5 inh: ABHD5-PLIN5 protein interaction inhibition; Q00G26+Q8WTS1; Split G. princeps luciferase complementation, luminescence, 4 h; inhibition, % at 4 µM; 360,000 tested, 0.78% active; AID 602281;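 active = inhibition above the mean inhibition across every tested compound plus 3 SD, cut at about 22% in these data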;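 also: 0% = DMSO only wells and the 100% control is not disclosed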
Target sequence (Q00G26 whole entry, looked up): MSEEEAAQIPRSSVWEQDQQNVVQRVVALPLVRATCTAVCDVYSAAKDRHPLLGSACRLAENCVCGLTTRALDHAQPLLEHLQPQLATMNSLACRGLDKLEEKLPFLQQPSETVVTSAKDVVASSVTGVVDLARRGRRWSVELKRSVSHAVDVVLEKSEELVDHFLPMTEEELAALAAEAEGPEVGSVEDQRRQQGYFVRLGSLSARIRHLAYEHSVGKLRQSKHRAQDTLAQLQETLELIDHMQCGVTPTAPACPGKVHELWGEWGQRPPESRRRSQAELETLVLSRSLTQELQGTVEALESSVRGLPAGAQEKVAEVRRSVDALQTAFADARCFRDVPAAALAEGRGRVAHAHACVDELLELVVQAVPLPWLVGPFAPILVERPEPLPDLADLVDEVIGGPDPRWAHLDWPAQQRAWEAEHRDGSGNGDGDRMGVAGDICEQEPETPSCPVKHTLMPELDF
Target sequence (Q8WTS1 whole entry, looked up): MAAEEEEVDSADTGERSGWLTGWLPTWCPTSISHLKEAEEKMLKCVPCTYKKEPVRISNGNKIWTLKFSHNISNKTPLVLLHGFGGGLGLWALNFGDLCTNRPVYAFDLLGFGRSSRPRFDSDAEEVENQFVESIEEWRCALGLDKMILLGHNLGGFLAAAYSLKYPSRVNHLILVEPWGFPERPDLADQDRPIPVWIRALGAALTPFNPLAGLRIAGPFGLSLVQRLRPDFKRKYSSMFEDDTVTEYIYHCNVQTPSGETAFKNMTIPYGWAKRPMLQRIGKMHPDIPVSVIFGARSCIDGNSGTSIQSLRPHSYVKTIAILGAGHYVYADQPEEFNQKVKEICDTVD
The depositor's hits bear a star; . = no result shown; ! = repeats disagree.

SMILES	TLR4-MyD88 BLA	PRMT1 inh	TLR9-MyD88 inh	NOD2 RIPK2 PPI	Exocytosis inh	ABHD5-PLIN5 inh
CC(C)N1CCCCC(NC(=O)c2cccs2)C1=O (configuration not stated)	.	5	.	.	.	.
N#CCCCN1C(=O)C(=C(C#N)C#N)c2ccccc21	5	24*	8	-1	2	-8
Cc1ccc(S(=O)(=O)/N=C2/C=C(Sc3ncn[nH]3)C(=O)c3ccccc32)c(C)c1	-7	.	.	.	.	.
CSc1ncc(CN2CCCC(C(=O)Nc3ccc(-c4ccco4)cc3)C2)cn1 (configuration not stated)	.	21	-5	8	1	35*
Cc1cc(N2CCNC[C@H]2C)ccc1N1CCS(=O)(=O)CC1	.	0	.	.	.	.
Cc1ccc(C2=CCN(C)C(=O)N2c2ccccc2)cc1	.	-1	.	.	.	.
O=C(CCN1CCCCCC1)c1ccccc1	9	-2	6	-4	-4	1
Cn1ncc2c(c(SCc3ccc(Cl)cc3Cl)nn2C)c1=O	.	22*	-10	3	-5	-3
Cc1ccc(NNS(=O)(=O)c2ccc(C)cc2)cc1	-3	64*	-2	-2	4	-9
CCCN(Cc1ccccc1)C(=S)Nc1ccc(SC(F)F)cc1	-10	4	-7	-5	90*	-7
O=C(C(=O)N1CCC(CNS(=O)(=O)c2ccc3ccccc3c2)CC1)c1cc2ccccc2o1	.	-1	.	.	.	.
Clc1ccc(-c2ccc(/C=N/Nc3cc(N4CCOCC4)nc(N4CCOCC4)n3)o2)cc1	-38	-1	-13	2	83*	2
COc1ccc(C2CCCCCN2C(=O)C2CCN(S(=O)(=O)c3ccc(C)cc3)CC2)cc1 (configuration not stated)	.	2	2	-3	-1	0
CCN(CC)CCOCCOC(=O)C(CC)(CC)c1ccccc1	.	0	.	-13	3	23*
O=C1CCCC/C1=C\Nc1ccc(O)cc1	-5	26*	0	-7	3	-20
CCOc1ccc(N2C(=O)CC(Sc3nc4ccc(OCC)cc4s3)C2=O)cc1 (configuration not stated)	-8	2	-6	2	26	2
CCNc1ccc(Br)cc(C(=O)/C=C/c2ccc(Cl)cc2Cl)c1=O	1	27*	11	7	5	47*
Nc1c(Cl)cc(C2=NCCn3c2c2ccc([N+](=O)[O-])cc2[n+]3[O-])cc1Cl	.	4	-3	-10	82*	-7
Cc1c(/C=N/NC(=O)c2ccccc2O)c2ccccn2c1C(=O)c1ccc(F)cc1	3	0	7	-6	78*	10
C=CCCN1[C@@H](Cc2ccccc2)COc2ccccc2S1(=O)=O	.	-2	.	.	.	.
C=CCN1[C@H](C)COc2cc(N3CCSCC3)ccc2S1(=O)=O	.	-5	.	.	.	.
COc1ccc(Cl)cc1C(Nc1cccnc1)c1ccc2cccnc2c1O (configuration not stated)	5	16	-1	10	1	23*
COC(=O)[C@@]12CCCCC3=C1N(CCC3)C(=O)[C@H]2CC(=O)NCC1CCCCC1	.	0	.	.	.	.
CCN(CC)c1ccc(N=Cc2ccc(N(CC)CC)cc2O)cc1	8	24*	-3	9	-1	10
CN(C)c1ccc(C=C2SC(=S)N(Cc3ccco3)C2=O)cc1	.	-19	7	17	105*	9
SMILES	TLR4-MyD88 BLA	PRMT1 inh	TLR9-MyD88 inh	NOD2 RIPK2 PPI	Exocytosis inh	ABHD5-PLIN5 inh
CCCCN(C)C(=O)c1cn(C(C)c2ccccc2)nn1 (configuration not stated)	.	2	.	.	.	.
COc1ccccc1NC1=C(Cl)C(=O)N(c2ccccc2)C1=O	-2	12	-5	0	-6	-3
Clc1ccccc1C1=CC(c2ccco2)n2ncnc2N1 (configuration not stated)	.	1	11	20	-4	2
Cn1c(N)c(C(=O)COC(=O)c2cc(-c3ccco3)nc3ccccc23)c(=O)n(C)c1=O	3	22*	-2	-2	-3	-4
Cn1c(C(=O)OCC(=O)NCc2ccco2)cc2sccc21	0	20	9	2	-2	23*
N#CC1=C(Nc2ccccc2Cl)SC(c2ccccc2O)NC1=O (configuration not stated)	.	24*	1	-4	26	6
O=c1ccc2cc3c([nH]c4ccc(Br)cc43)oc-2c1O	-1	91*	4	7	2	-8
CCOC(=O)C1CCN(C(c2ccccn2)c2c(C)[nH]c3ccccc23)CC1 (configuration not stated)	11	0	2	-8	55	1
CCN(CC)c1ccc(C=Nc2ccc(N(C)C)cc2)c(O)c1	4	25*	1	-14	46	5
COc1cc(/C=C2\SC(c3ccc(C)cc3)=NC2=O)ccc1O	4	29*	4	-3	7	-13
CCOc1ccccc1OCCCC(=O)Nc1nc2ccccc2[nH]1	9	-1	-4	2	3	-5
NC(=O)C1CCN(C2=C(Cl)C(=O)c3ccccc3C2=O)CC1	7	25*	3	6	30	-44
COc1ccc(C(=O)/C=C/c2cccs2)c(OC(=O)N2CCOCC2)c1	-1	-2	-7	-18	0	6
COc1ccc(CC(=O)Nc2cccc(-c3nnc(-c4ccccc4)o3)c2)cc1OC	0	2	-8	4	69*	3
O=[N+]([O-])c1ncccc1OCc1ccc(-c2ccccc2)cc1	.	-3	-3	-2	86*	-6
COc1ccc2c(c1)CC/C(=C\C=C\c1ccccc1OC)C2=O	3	12	-12	0	0	3
Cc1oc(-c2ccc3c(c2)OCCO3)cc1C(=O)NCC(=O)O	8	1	-6	-5	12	22*
CCOC(=O)c1cc2c(=O)n3ccccc3nc2n(Cc2ccco2)c1=NC(=O)c1ccc(OC)cc1	4	-2	3	3	8	13
Cc1cccc(Oc2nc3ccccn3c(=O)c2/C=C(\C#N)C(=O)NC2CCS(=O)(=O)C2)c1C (configuration not stated)	.	-3	-4	-4	68*	18

Compound activity: PubChem, several laboratories
